According to PMC7862700, “An all-to-all approach to the identification of sequence-specific readers for epigenetic DNA modifications on cytosine”:

Experiments:
Experiment in all cases: DAPPL (digital affinity profiling via proximity ligation, sequencing); 10 mM Tris-HCl pH 7.5, 50 mM NaCl, 1 mM DTT, 4% glycerol, room temperature, 30 min; GST-TFs on glutathione beads, 16-mer random dsDNA library, 0.1% formaldehyde crosslink after washing; high values mean tight binding
Conditions in all cases: protein: recombinant; tags: N-terminal GST; dsDNA, one strand shown
FLI1 = molecular target: T1, FLI1 (Homo sapiens, UniProt Q01543 1-452)
T1 sequence: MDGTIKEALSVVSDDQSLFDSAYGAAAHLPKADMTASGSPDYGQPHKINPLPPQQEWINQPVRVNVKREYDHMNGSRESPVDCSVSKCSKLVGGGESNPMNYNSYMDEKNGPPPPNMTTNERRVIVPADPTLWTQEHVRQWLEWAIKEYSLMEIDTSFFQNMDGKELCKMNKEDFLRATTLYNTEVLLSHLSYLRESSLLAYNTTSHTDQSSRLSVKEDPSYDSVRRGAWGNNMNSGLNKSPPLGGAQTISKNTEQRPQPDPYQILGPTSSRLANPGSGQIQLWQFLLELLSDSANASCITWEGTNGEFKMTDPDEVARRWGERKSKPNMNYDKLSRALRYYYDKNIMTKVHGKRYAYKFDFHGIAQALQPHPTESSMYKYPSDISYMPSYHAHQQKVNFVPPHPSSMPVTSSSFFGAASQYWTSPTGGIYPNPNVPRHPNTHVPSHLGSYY
How it was run: (§1)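 Binding signal is given per hexamer as its read frequency for a factor divided by its frequency in the tag-only sample. GST-fused human transcription factors were expressed in yeast, captured on glutathione beads, barcoded with DNA and pooled with that sample, then incubated with 200 nmole of a 16-mer random double-stranded DNA library in Tris/NaCl/DTT/glycerol buffer for 30 min at room temperature. The pools were then washed, crosslinked, proximity-ligated, amplified by PCR and sequenced on an Illumina NextSeq500.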

ELK1 = molecular target: T2, ELK1 (Homo sapiens, UniProt P19419 1-428)
T2 sequence: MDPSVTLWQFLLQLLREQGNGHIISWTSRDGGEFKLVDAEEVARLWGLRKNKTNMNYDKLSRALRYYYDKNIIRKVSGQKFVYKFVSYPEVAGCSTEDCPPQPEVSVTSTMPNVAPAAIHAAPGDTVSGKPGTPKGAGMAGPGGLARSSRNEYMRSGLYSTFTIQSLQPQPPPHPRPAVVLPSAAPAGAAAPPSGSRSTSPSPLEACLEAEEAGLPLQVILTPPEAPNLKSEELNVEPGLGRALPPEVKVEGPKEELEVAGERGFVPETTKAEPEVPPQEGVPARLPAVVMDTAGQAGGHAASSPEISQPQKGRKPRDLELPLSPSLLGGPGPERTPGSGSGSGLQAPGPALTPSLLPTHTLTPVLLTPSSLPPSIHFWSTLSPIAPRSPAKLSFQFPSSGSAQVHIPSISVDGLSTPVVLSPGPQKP
How it was run: as §1

GABPA = molecular target: T3, GABPA (Homo sapiens, UniProt Q06546 1-454)
T3 sequence: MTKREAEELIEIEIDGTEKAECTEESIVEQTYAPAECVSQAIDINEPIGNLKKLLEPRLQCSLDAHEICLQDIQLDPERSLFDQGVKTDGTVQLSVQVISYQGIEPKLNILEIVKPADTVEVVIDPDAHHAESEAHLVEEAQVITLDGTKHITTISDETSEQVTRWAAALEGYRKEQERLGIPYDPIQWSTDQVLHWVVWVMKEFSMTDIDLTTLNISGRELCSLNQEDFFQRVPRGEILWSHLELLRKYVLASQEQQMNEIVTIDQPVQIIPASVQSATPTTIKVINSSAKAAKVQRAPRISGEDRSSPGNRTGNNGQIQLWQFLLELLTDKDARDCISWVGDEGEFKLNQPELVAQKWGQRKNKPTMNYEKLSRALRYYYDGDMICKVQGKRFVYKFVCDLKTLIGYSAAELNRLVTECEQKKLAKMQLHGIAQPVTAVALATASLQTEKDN
How it was run: as §1

ERG = molecular target: T4, ERG (Homo sapiens, UniProt P11308 1-479)
T4 sequence: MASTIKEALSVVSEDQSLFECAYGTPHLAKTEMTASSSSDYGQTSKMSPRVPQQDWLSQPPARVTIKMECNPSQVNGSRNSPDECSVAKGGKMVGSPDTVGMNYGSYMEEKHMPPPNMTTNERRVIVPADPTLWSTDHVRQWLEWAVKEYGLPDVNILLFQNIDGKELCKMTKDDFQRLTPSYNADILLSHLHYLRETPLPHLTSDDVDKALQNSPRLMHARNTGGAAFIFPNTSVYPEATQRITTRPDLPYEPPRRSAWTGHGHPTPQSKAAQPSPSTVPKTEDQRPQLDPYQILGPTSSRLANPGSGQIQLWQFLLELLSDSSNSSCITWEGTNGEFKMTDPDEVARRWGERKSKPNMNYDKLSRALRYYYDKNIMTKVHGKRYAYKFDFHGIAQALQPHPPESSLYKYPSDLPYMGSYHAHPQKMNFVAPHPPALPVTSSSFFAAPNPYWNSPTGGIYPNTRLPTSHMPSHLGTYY
How it was run: as §1

ELF1 = ELF1 (Homo sapiens, UniProt P32519 1-619)
How it was run: as §1

EHF = molecular target: T5, EHF (Homo sapiens, UniProt Q9NZC4 1-300)
T5 sequence: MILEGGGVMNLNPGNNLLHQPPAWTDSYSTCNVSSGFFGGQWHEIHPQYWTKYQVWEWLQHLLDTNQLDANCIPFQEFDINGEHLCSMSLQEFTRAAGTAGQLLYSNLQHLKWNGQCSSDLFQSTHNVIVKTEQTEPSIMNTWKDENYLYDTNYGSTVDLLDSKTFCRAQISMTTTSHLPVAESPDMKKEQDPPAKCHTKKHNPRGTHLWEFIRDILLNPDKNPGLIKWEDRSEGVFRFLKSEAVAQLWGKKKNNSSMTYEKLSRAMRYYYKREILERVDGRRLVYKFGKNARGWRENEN
How it was run: as §1

SPI1 = SPI1 (Homo sapiens, UniProt P17947 1-270)
How it was run: as §1

SPIB = SPIB (Homo sapiens, UniProt Q01892 1-262)
How it was run: as §1

ELK3 = molecular target: T6, ELK3 (Homo sapiens, UniProt P41970 1-407)
T6 sequence: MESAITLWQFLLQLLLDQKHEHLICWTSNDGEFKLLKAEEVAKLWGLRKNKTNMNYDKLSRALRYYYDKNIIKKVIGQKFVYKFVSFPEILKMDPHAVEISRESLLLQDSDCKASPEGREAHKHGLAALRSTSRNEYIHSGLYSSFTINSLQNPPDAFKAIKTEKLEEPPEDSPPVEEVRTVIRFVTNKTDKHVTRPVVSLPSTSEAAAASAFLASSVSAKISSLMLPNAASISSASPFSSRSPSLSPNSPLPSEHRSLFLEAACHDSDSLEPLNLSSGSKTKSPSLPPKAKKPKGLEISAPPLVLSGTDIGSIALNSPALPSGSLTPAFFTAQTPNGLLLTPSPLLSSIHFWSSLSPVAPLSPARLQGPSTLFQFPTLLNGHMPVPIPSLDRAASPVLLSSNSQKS
How it was run: as §1

FEV = molecular target: T7, FEV (Homo sapiens, UniProt Q99581 1-238)
T7 sequence: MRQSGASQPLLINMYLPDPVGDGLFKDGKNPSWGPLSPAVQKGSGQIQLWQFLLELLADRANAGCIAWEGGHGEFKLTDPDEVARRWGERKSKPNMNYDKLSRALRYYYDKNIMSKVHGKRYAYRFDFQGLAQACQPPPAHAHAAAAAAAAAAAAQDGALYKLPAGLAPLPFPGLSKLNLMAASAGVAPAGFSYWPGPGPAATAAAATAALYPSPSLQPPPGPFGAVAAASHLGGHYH
How it was run: as §1

ETV5 = ETV5 (Homo sapiens, UniProt P41161 1-510)
How it was run: as §1

SPIC = molecular target: T8, SPIC (Homo sapiens, UniProt Q8N5J4 1-248)
T8 sequence: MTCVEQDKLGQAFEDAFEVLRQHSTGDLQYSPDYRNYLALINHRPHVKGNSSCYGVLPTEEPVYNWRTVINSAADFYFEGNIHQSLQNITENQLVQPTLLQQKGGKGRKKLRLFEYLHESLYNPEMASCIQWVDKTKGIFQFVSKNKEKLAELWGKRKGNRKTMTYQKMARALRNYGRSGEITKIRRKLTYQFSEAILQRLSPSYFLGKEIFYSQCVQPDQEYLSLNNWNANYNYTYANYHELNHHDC
How it was run: as §1

ELF4 = ELF4 (Homo sapiens, UniProt Q99607 1-663)
How it was run: as §1

ELK4 = molecular target: T9, ELK4 (Homo sapiens, UniProt P28324-2 1-405)
T9 sequence: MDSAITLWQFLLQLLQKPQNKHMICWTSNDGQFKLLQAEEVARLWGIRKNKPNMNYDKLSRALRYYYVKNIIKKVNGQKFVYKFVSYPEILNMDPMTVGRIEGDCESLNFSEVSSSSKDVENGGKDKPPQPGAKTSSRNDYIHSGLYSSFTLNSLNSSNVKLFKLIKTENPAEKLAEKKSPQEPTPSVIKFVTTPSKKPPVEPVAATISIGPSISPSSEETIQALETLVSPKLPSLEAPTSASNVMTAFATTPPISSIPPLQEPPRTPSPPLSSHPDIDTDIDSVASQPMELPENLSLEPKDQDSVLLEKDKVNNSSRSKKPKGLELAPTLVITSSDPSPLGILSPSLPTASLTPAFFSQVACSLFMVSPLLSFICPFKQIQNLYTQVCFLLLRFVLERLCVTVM
How it was run: as §1

ETV2 = molecular target: T10, ETV2 (Homo sapiens, UniProt O00321 1-342)
T10 sequence: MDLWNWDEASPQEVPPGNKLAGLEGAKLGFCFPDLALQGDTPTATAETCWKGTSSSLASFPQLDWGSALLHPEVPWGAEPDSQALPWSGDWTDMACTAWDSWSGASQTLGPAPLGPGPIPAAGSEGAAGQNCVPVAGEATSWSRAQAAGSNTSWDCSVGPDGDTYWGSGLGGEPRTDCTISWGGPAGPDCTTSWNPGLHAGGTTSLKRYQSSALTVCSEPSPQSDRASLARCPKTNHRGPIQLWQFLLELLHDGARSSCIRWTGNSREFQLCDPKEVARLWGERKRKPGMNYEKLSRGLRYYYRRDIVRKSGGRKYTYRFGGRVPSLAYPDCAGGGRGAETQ
How it was run: as §1

ELF3 = molecular target: T11, ELF3 (Homo sapiens, UniProt P78545 1-371)
T11 sequence: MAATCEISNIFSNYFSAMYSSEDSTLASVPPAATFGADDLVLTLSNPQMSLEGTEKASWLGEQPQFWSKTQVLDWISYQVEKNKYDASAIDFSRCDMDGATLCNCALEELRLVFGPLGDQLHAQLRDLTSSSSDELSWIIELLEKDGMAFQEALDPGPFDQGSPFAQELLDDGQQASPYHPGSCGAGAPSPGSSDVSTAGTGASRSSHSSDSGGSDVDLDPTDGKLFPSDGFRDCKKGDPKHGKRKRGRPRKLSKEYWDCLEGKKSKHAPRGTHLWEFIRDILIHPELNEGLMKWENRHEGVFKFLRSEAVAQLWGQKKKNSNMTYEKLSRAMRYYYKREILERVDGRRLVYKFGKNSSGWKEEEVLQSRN
How it was run: as §1

ETV1 = ETV1 (Homo sapiens, UniProt P50549 1-477)
How it was run: as §1

Sequence of ELF4 (Q99607 whole entry): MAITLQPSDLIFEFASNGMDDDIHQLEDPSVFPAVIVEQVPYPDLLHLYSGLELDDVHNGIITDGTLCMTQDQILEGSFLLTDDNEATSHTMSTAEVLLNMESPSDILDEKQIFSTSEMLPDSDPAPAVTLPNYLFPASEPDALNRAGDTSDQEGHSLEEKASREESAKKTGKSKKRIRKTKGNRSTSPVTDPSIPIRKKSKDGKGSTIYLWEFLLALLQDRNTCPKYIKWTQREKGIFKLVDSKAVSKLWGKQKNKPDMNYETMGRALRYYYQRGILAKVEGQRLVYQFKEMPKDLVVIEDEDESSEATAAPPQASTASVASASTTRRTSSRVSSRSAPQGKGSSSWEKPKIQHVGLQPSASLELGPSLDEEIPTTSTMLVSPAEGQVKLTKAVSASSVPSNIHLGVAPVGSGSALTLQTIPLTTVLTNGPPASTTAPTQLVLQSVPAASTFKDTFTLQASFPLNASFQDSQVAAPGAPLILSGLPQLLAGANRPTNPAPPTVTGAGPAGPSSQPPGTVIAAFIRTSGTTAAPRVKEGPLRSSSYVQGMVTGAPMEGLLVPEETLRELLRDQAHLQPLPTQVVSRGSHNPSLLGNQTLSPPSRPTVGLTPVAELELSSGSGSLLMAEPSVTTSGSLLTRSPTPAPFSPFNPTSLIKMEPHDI
Sequence of SPIB (Q01892 whole entry): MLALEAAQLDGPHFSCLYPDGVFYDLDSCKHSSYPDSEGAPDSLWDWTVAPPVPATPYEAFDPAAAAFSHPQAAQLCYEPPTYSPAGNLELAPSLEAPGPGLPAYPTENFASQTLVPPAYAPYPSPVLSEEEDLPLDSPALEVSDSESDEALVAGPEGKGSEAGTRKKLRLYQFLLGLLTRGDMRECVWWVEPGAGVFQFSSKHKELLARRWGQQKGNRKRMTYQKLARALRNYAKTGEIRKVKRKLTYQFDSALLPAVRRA
Sequence of ETV5 (P41161 whole entry): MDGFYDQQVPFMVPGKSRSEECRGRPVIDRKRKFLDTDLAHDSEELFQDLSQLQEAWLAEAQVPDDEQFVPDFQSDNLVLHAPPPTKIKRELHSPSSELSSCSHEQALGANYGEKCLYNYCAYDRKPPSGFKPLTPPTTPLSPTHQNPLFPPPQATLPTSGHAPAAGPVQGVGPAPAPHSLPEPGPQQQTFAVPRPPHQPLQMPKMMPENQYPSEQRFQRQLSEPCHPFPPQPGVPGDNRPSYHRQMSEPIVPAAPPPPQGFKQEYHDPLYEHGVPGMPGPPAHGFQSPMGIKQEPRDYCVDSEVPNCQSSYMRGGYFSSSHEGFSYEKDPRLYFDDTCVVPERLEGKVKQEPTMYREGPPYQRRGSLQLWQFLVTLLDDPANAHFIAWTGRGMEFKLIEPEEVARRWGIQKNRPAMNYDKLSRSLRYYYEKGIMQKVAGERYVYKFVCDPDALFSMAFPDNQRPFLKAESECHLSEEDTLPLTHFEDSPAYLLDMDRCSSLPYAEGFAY
Sequence of ETV1 (P50549 whole entry): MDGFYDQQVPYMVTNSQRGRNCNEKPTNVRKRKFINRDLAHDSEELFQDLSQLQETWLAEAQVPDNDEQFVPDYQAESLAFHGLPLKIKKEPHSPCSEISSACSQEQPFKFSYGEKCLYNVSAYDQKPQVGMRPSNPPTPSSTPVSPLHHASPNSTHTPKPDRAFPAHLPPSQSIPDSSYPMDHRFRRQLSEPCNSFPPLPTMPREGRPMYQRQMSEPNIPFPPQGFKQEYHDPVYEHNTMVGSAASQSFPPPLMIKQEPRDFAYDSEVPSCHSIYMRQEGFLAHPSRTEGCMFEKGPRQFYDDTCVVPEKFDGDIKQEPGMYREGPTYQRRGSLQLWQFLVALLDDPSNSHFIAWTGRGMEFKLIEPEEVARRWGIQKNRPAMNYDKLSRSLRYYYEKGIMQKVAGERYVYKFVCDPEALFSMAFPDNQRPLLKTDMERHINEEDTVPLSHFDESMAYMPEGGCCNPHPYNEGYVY
Sequence of ELF1 (P32519 whole entry): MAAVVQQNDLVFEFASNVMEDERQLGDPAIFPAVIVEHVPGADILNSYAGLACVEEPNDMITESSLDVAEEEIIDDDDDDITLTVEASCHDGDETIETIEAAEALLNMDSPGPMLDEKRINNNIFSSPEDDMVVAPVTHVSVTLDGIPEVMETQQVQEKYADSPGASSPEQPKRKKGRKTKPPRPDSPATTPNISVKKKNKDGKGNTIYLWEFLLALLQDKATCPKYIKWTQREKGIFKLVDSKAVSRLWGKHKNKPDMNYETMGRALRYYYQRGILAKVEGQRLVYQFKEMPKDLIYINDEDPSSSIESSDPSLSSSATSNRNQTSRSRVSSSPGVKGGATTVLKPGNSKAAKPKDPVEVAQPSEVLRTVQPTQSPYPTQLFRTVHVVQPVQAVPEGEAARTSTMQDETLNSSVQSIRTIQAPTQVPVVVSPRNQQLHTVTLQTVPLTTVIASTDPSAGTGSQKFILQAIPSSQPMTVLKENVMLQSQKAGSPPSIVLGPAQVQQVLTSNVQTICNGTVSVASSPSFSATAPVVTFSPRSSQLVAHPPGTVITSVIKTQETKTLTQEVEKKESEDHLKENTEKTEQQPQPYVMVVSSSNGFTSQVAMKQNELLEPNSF

Sequence | binding signal (FLI1) | binding signal (ELK1) | binding signal (GABPA) | binding signal (ERG) | binding signal (ELF1) | binding signal (EHF) | binding signal (SPI1) | binding signal (SPIB) | binding signal (ELK3) | binding signal (FEV) | binding signal (ETV5) | binding signal (SPIC) | binding signal (ELF4) | binding signal (ELK4) | binding signal (ETV2) | binding signal (ELF3) | binding signal (ETV1)
TGTGAC | 1.05 fold enrichment (6-mer frequency, TF over GST control) | 1.09 fold enrichment (6-mer frequency, TF over GST control) | 1.15 fold enrichment (6-mer frequency, TF over GST control) | 1.08 fold enrichment (6-mer frequency, TF over GST control) | 1.16 fold enrichment (6-mer frequency, TF over GST control) | 1.01 fold enrichment (6-mer frequency, TF over GST control) | 1.17 fold enrichment (6-mer frequency, TF over GST control) | 1.22 fold enrichment (6-mer frequency, TF over GST control) | 1.1 fold enrichment (6-mer frequency, TF over GST control) | 1.14 fold enrichment (6-mer frequency, TF over GST control) | 1.15 fold enrichment (6-mer frequency, TF over GST control) | 1.14 fold enrichment (6-mer frequency, TF over GST control) | 1.19 fold enrichment (6-mer frequency, TF over GST control) | 1.2 fold enrichment (6-mer frequency, TF over GST control) | 1.09 fold enrichment (6-mer frequency, TF over GST control) | 1.16 fold enrichment (6-mer frequency, TF over GST control) | 1.04 fold enrichment (6-mer frequency, TF over GST control)
CCGGAC | 1.47 fold enrichment (6-mer frequency, TF over GST control) | 1.48 fold enrichment (6-mer frequency, TF over GST control) | 1.41 fold enrichment (6-mer frequency, TF over GST control) | 1.74 fold enrichment (6-mer frequency, TF over GST control) | 1.44 fold enrichment (6-mer frequency, TF over GST control) | 1.56 fold enrichment (6-mer frequency, TF over GST control) | 1.41 fold enrichment (6-mer frequency, TF over GST control) | 1.57 fold enrichment (6-mer frequency, TF over GST control) | 1.38 fold enrichment (6-mer frequency, TF over GST control) | 2.05 fold enrichment (6-mer frequency, TF over GST control) | 1.57 fold enrichment (6-mer frequency, TF over GST control) | 1.22 fold enrichment (6-mer frequency, TF over GST control) | 1.44 fold enrichment (6-mer frequency, TF over GST control) | 1.15 fold enrichment (6-mer frequency, TF over GST control) | 1.39 fold enrichment (6-mer frequency, TF over GST control) | 1.45 fold enrichment (6-mer frequency, TF over GST control) | 1.53 fold enrichment (6-mer frequency, TF over GST control)
